Reference: the supplement of paper PMC10981050
“And” between values parts separate entries of the source, which are not always exact repeats. Equal values may be shown once. Where a name gives a salt, the structure may show the parent alone.

Experiments:
Test in all cases: cell viability relative to vehicle control; higher = less cytotoxic
Settings in all cases: 10 µM
[1] = system: K562
In short: (§1)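 Screening covered the Selleck bioactive, kinase and epigenetic probe libraries, less identity-inconsistent compounds, on CRISPR-edited mutant clones and isogenic wild-type clones of four leukaemia lines. Cells, at 2000 per well in 50 µL medium, received a single 10 µM acoustically dispensed dose. After 48 h the supernatant was removed and CellTiter-Glo luminescence was read. Viability was analysed in Genedata Screener as percent of the on-plate vehicle control.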

[2] = system: MARIMO
In short: as §1

[3] = system: MOLM14
In short: as §1

[4] = system: OCI-AML2
In short: as §1

Structure (SMILES) | cell viability ([1]; SRSF2 genotype: SRSF2 P95H/wt) | cell viability ([1]; SRSF2 genotype: SRSF2 wt/wt) [%] | cell viability ([2]; SRSF2 genotype: SRSF2 P95H/wt) [%] | cell viability ([2]; SRSF2 genotype: SRSF2 wt/wt) [%] | cell viability ([3]; SRSF2 genotype: SRSF2 P95H/wt) [%] | cell viability ([3]; SRSF2 genotype: SRSF2 wt/wt) [%] | cell viability ([4]; SRSF2 genotype: P95H/wt) [%] | cell viability ([4]; SRSF2 genotype: wt/wt) [%]
Nc1cccc(-c2cc3c(Oc4cccc(O)c4)ncnc3[nH]2)c1 | 28.4% and 39.8% | 27.7 | 84.4 | 94.5 | 37.8 | 35.5 | 53.4 | 53.3
COc1cc(N)c(Cl)cc1C(=O)NC1CCN(CCCOc2ccc(F)cc2)CC1OC (stereo not given) [Cisapride hydrate] | 93.4% and 92.3% | 95.5 | 93.3 | 105 | 99.8 | 102 | 105 | 99.8
COc1ccc(-c2ccc3cc(C(=O)O)ccc3c2)cc1C12CC3CC(CC(C3)C1)C2 [Adapalene] | 93.7% and 97.8% | 88.2 | 45.3 | 26.6 | 56.9 | 23.9 | 31.2 | 38.6
CCCCc1ccc(O)cc1O [4-Butylresorcinol] | 99.6% and 85.8% | 91.2 | 90.6 | 102 | 86.5 | 93.8 | 85.7 | 88.9
Cc1c(-c2ccnn2C)cc(C(=O)NCc2ccc(S(C)(=O)=O)cn2)c(=O)n1-c1cccc(C(F)(F)F)c1 | 97.6% and 102% | 100 | 112 | 105 | 109 | 106 | 107 | 113
Cc1c(NC(=O)c2ccc(C(C)(C)C)cc2)cccc1-c1cn(C)c(=O)c(Nc2ccc(C(=O)N3CCOCC3)cc2)n1 | 94% and 92.1% | 90.8 | 91.5 | 97.4 | 96.1 | 93.4 | 82 | 87.4
Oc1cc(O)cc(/C=C/c2ccc(O)c(O)c2)c1 [Piceatannol] | 86.5% and 89.3% | 97 | 92.8 | 88.8 | 71.8 | 79.7 | 90.4 | 87.9
Cc1cc(-c2nc(-c3ccc(OC(F)(F)F)cc3)no2)nn1Cc1ccnc(N2CCN(C3CC3)CC2)c1 | 61.8% and 46.9% | 54.1 | 63 | 53.7 | 63.5 | 51.8 | 52.2 | 46.9
CCCC(=O)Nc1ncnc2c1ncn2[C@@H]1O[C@@H]2COP(=O)(O)O[C@H]2[C@H]1OC(=O)CCC [Dibutyryl-cAMP (Bucladesine)] | 91.3% and 90.5% | 92.8 | 87.2 | 97.4 | 83.6 | 94.4 | 104 | 97.7
CCn1c2ccccc2c2cc(CNCc3ccccc3OC)ccc21 [HLCL-61 hydrochloride] | 81.8% and 88% | 84.8 | 73.9 | 84.8 | 75 | 88.9 | 65.8 | 76.6
